Bioassay records deposited in PubChem by National Center for Advancing Translational Sciences (NCATS).
Compounds with a hit are over-represented: about 19% of the library has one in this group of screens.
IL1B secr inh: inflammasome signaling inhibition, IL-1 beta readout | THP-1 LPS/ATP IL-1B secretion, AlphaLISA, 16 h; active compounds read low | AID 743279 | 360,000 tested, 4.7% active | activity change, % at 57.5 µM; in the data active = activity change below about -50%; inconclusive = mostly about -30% to -49%
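THP-1 cells pretreated 1 hr with compounds (up to 57.5 uM final), then stimulated with LPS (250 ng/mL final) plus ATP (1.25 mM final); secreted IL-1B measured by AlphaLISA after 16 hr, decreased signal indicating inhibition.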
DT40 TDP1 CPT: DT40-hTDP1 cell growth loss with CPT; Potency, µM (top dose mostly 46.2 µM), for inactives: at the top dose activity change, negative = growth inhibition, actives largely listed as inhibitors; chicken DT40 Tdp1-/-;hTDP1 cells + 20 nM CPT, ATP luminescence, 48 h; AID 686979; 420,000 tested, 12% active; note: potency is the fitted concentration of half-maximal effect; nearly all actives have a fitted effect of over 55% in size
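Chicken DT40 Tdp1-/- cells stably complemented with human TDP1 were seeded at 400 cells/well in medium containing 20 nM camptothecin, exposed to pin-transferred compounds, and grown at 37 °C for at least 48 hr. Viability was read as ATP luminescence.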
TDP1 cell noCPT: qHTS for Inhibitors of human tyrosyl-DNA phosphodiesterase 1 (TDP1): qHTS in cells in absence of CPT; Potency, µM (highest dose often 46.2 µM), without a hit: top-dose activity change, negative = growth inhibition, usual class: inhibitors; DT40 Tdp1-/- hTDP1 cells, no CPT, ATP luminescence, 48 h; 420,000 tested, 15% active; AID 686978, 2013; note: potency is the fitted concentration of half-maximal effect; nearly all actives have a fitted effect of over 55% in size
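Growth kinetics read by CellTiter-Glo luminescence after ≥48 hr at 37 °C. Cells: DT40 Tdp1-/- stably carrying human TDP1, 400 per well, compound exposure in the absence of CPT (DMSO vehicle).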
HT1080NT lethal: kills 2HG-producing HT-1080-NT fibrosarcoma cells; HT-1080-NT fibrosarcoma viability, CellTiter-Glo ATP luminescence, 48 h; Potency, µM (doses to about 46.1 µM), without a hit: at the highest dose activity, negative = less viability, hits mostly cytotoxic; 360,000 tested, 1.6% active; AID 686970;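 note: NT is the 2HG producing partner of a matched IDH1 knockdown line; potency is the fitted concentration of half-maximal effect; 0% = DMSO-treated cells and -100% = media-only wells without cells; nearly all actives have a fitted effect of over 55% in size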
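Luminescent CellTiter-Glo readout after 48 hours of compound exposure at 37 degrees C defined viability of HT-1080-NT cells. Activity was normalized to DMSO wells and cell-free media wells; concentration-response curves were fitted and assigned curve classes.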
HT1080 IDH1KD tx: HT-1080 IDH1 knockdown cell toxicity (counter line). 360,000 tested, 2% active. Potency, µM (doses to about 46.1 µM), inactives show at the highest dose activity, negative = toxicity, hits mostly cytotoxic. AID 686971. HT-1080 IDH1 knockdown viability, ATP luminescence, 48 h;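 note: potency is the fitted concentration of half-maximal effect; 0% = DMSO wells and -100% = cell-free medium wells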
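In this qHTS, HT-1080 cells depleted of IDH1 are exposed for 48 h at 37 °C to compound titrations. Toxicity is scored from CellTiter-Glo luminescence, with DMSO as full viability and medium alone as none.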
The depositor's hits bear a star; ? = inconclusive; . = no result given. Unless noted, calls come from the whole dose curve; as a rule, active = well fitted curve in the direction sought with a large enough effect; inconclusive = small, poorly fitted or top-dose-only effect, or another doubt; inactive = no such curve, though single readings can be large; an effect the other way counts as inactive or inconclusive. Unless noted, % is set by controls: 0 for no effect and ±100 for the full control effect.

SMILES | IL1B secr inh | DT40 TDP1 CPT | TDP1 cell noCPT | HT1080NT lethal | HT1080 IDH1KD tx
CCc1ccc(OCc2ccc(C(=O)NCc3ccccn3)o2)cc1 | -11 | -10% | ? | -22% | -16%
Cc1ccc(NC(=O)Cn2cc(S(=O)(=O)c3ccccc3)c(=O)c3cc4c(cc32)OCO4)cc1 | . | -20% | ? | . | .
COc1ccc(-c2nc3cc(NC(=O)Cc4ccc(OC)c(OC)c4)ccc3o2)cc1 | ? | ? | ? | -7% | -11%
COc1ccc(C(=O)CCN2CCN(c3ccc(OC)cc3)CC2)cc1 | -101* | 2.1µM* | 2.1µM* | ? | ?
COc1cccc(CNC(=O)COc2ccc(C(=O)c3ccccc3)cc2)c1 | -20 | ? | 16µM* | ? | ?
COc1ccc(OC)c(NC(=O)N2CC3CCCN3c3ccccc32)c1 (centres undefined) | . | ? | 23µM* | . | .
CC1CCN(C(=O)c2ncn(Cc3ccccc3)c2C(=O)N2CCC(C)CC2)CC1 | 6 | -23% | ? | -1% | -3%
O=C(Nc1ccc(N2CCCC2)c(S(=O)(=O)Nc2cccc(C(F)(F)F)c2)c1)c1cccs1 | ? | ? | 15µM* | -28% | -26%
CCn1cnc2cc(NCc3cccs3)ccc21 | -2 | -25% | 3% | 13% | 10%
CCc1ccc(-c2cc(C)no2)cc1S(=O)(=O)NCc1ccc(OC)cc1 | . | 0.92µM* | 1µM* | . | .
O=C(Nc1ccc(-c2csc(Nc3cccc(C(F)(F)F)c3)n2)cc1)c1cc([N+](=O)[O-])cc(C(F)(F)F)c1 | 10 | 15µM* | 16µM* | 5% | -1%
CN(CC(=O)NC(=O)NC(C)(C)C)CC(=O)Nc1ccccc1Cl | 10 | -2% | 14% | -4% | 3%
O=C1CC(SCCc2nc3ccccc3[nH]2)C(=O)N1c1ccc(F)c(Cl)c1 (centres undefined) | 11 | -2% | -2% | 3% | 1%
COc1cc2c(cc1OC)-c1nnc(-c3cccs3)n1C1(CCCC1)C2 | 2 | 21µM* | 21µM* | 0% | 0%
CCc1nc2c(OCc3ccc(F)c(F)c3)cccn2c1N(C)C(=O)c1ccc(OC)cc1 | -6 | 16µM* | 23µM* | -2% | -6%
N[C@](CC1c2ccccc2Oc2ccccc21)(C(=O)O)[C@@H]1C[C@@H]1C(=O)O | . | -5% | -4% | . | .
CCN1CCOC(=O)C1CC(=O)Nc1cccc(OC)c1 (centres undefined) | . | 5.2µM* | 21µM* | . | .
COc1ccc(-c2cc(C)no2)cc1S(=O)(=O)N1CCN(c2ccc([N+](=O)[O-])cc2)CC1 | 31 | ? | 0% | -4% | -8%
COc1ccc(/C=C(/C#N)c2nc(-c3cc4ccccc4oc3=O)cs2)cc1 | . | ? | 15µM* | . | .
CC(C)CC1=NN(C(=O)c2cccnc2)C(O)(C(F)(F)F)C1 (centres undefined) | 14 | 4.1µM* | 2.9µM* | 7% | 17%
Nc1c(Br)cc(Br)c2c1-c1ccc([N+](=O)[O-])cc1C2 | 2 | -22% | -5% | 2% | -26%
CC(C)(C)c1ccc(C(=O)CC(Sc2ccc(Cl)cc2)C(=O)O)cc1 (centres undefined) | -97* | 3.3µM* | 4.1µM* | 12µM* | 15µM*
COC(=O)[C@@]12C[C@@H](CC(=O)N3CCCC3)C(=O)N(Cc3cccc4ccccc34)C1=CCC(C)(C)C2 | -22 | ? | ? | ? | -27%
CCOc1ccc(N=Nc2ccc(O)c3ncccc23)cc1 | 82 | ? | ? | ? | ?
CC1CCN(CCCNC(=O)c2cc3c(s2)-c2ccccc2OC3)CC1 | -27 | ? | ? | 23µM* | ?
SMILES | IL1B secr inh | DT40 TDP1 CPT | TDP1 cell noCPT | HT1080NT lethal | HT1080 IDH1KD tx
CC1(C)CC(=O)c2sc(NC(=O)c3ccc4ncsc4c3)nc2C1 | -24 | ? | ? | 20% | 1%
COCC(C)NC(C(=O)Nc1ccc(Cl)c([N+](=O)[O-])c1)c1ccccc1 (centres undefined) | 10 | -11% | -27% | -1% | -6%
CC(C(=O)NCc1ccccc1)N1Cc2ccccc2C1=O (centres undefined) | . | 7% | -10% | . | .
CCc1c(C)nc2ncnn2c1N1CCCC(C(=O)Nc2ccc(NC(C)=O)cc2)C1 (centres undefined) | -10 | 6% | 6% | -3% | -2%
COc1ccc(NC(=S)NC2CC3CCCC(C2)N3C2CC2)cc1 (centres undefined) | -11 | ? | -29% | -2% | 1%
COc1ccc(/C=C/C(=O)c2cc(F)ccc2OC(=O)c2ccccc2OC)cc1OC | -100* | 4.1µM* | 4.6µM* | 1µM* | 1.3µM*
COC(=O)C[C@@H]1C[C@@H]2c3cc(NC(=O)NC4CCCCC4)ccc3O[C@@H]2[C@H](CO)O1 | ? | 2% | -12% | -8% | -8%
O=C(NCc1ccco1)c1ccc(-c2ccc3nccn3c2)cc1 | -101* | 23µM* | ? | 11% | ?
CC(C)(C)C(=O)C(Cl)C(=O)Nc1ccccc1 (centres undefined) | ? | 5.2µM* | 4.1µM* | 2% | ?
CCC1ON(c2ccccc2)C2c3nc4ccccc4n3CC12 (centres undefined) | 47 | -25% | -7% | 0% | 0%
CN(Cc1ccccc1)Cc1c(O)ccc2c(=O)c(-c3ccccc3)c(C(F)(F)F)oc12 | . | -6% | -18% | . | .
CC(=O)NC(c1ccccc1)c1nc(-c2cnc3ccccc3c2)cs1 (centres undefined) | 0 | 12µM* | 21µM* | 3% | 3%
CCC1=Nc2cc(C(=O)N3CCC(C)CC3)ccc2Sc2ccc(C)cc21 | . | 16µM* | 16µM* | . | .
COc1cc(OC)cc(C(=O)NC2CCSc3ccccc32)c1 (centres undefined) | -5 | ? | 23µM* | -1% | -8%
CCOC(=O)/C(C#N)=C(C)/C=C1\Sc2ccccc2N1CC | -3 | ? | 18µM* | 16% | 7%
COc1ccc(CSc2nc3ccncc3n2CC(=O)Nc2cc(C)cc(C)c2)cc1 | . | ? | 16µM* | . | .
CC(C)(C)c1cc(C(=O)N/N=C/c2ccccc2O)n(-c2ccccc2)n1 | 62 | 6.5µM* | 6.5µM* | ? | ?
C=CCn1nc(-c2ccccc2)c(N2CCCCC2)cc1=O | 4 | ? | ? | -2% | -6%
